Cruzain inh noDet: blocks cruzain activity in detergent-free assay; P25779; purified cruzain, Z-FR-AMC fluorescence, no detergent; Potency, µM, for inactives: max response, negative = inhibition, hits mostly inhibitors; 200,000 tested, 2.3% active;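 further: plate controls were enzyme without inhibitor for no effect and buffer without enzyme for full effect; nearly all actives have a fitted effect of over 40% in size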
Target sequence (P25779 123-467 limits assumed): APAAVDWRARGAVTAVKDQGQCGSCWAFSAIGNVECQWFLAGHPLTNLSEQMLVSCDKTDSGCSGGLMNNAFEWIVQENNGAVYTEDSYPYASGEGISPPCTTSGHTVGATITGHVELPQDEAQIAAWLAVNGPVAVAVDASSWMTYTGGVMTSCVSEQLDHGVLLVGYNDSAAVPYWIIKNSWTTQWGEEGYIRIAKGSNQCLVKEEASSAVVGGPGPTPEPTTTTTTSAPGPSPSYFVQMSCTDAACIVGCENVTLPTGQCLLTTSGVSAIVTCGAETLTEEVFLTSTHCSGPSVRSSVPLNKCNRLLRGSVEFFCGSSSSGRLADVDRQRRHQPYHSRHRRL
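Purified cruzain at 1.5 nM, pre-incubated 15 min with compound at room temperature in 100 mM sodium acetate pH 5.5, 5 mM DTT, 0.00005% Triton X-100. Reaction started with 2 uM Z-FR-AMC; AMC fluorescence increase over 60 s gives rate.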
Cruzain Triton: inhibitors of Trypanosoma cruzi cruzain with detergent; P25779; AID 1478; 200,000 tested, 0.43% active; Potency, µM, inactives show max response, negative = inhibition, most hits filed as inhibitors; purified cruzain, Z-FR-AMC fluorescence, 0.01% Triton;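 further: plate controls were neutral wells for no effect and buffer without enzyme for full effect; nearly all actives have a fitted effect of over 40% in size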
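15 min RT preincubation of 1.5 nM cruzain with compound, then 2 uM Z-FR-AMC added; kinetic AMC fluorescence, 60 s delta. Triton X-100 0.01%, pH 5.5.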
Starred values were filed as active, the others as inactive; u = inconclusive. Shown are actives, neighbours in structure and some others; about 2.5% of the full set was active somewhere. The call rests on the fitted dose curve; in most records, active means well fitted curve in the direction sought with a large enough effect; inconclusive means small, poorly fitted or top-dose-only effect, or another doubt; inactive means no such curve, though single readings can be large; an effect the other way counts as inactive or inconclusive. Potency means the concentration at half of the fitted maximal effect.

SMILES | Cruzain inh noDet | Cruzain Triton
Cc1cccc(C)c1-n1c(C)cc(/C=N\Nc2ccc([N+](=O)[O-])cn2)c1C | 16µM* | -4%
Cc1ccc(C(=O)Nc2nc(-c3ccc([N+](=O)[O-])cc3)cs2)o1 | -7% | -5%
Cc1ccc(-n2cc(-c3ccccc3)nc2S(=O)(=O)CC(=O)Nc2ccc(F)cc2)cc1 | 27% | 8%
COc1cc(NC(=O)CSc2nccc(C)n2)c(C)cc1[N+](=O)[O-] | -3% | -5%
CC1Cc2ccccc2N1c1ncnc2c1nnn2Cc1ccccc1Cl (stereo unspecified) | 25µM* | -21%
CCn1cc2nc(SCc3cccc(C(F)(F)F)c3)n(Cc3ccc(C)cc3)c(=O)c2n1 | 11% | -3%
COc1cc2c(cc1NC(=O)/C=C/c1cc(OC)c(OC)c(OC)c1)oc1ccccc12 | u | -5%
COc1ccc(/C(C)=N/OC/C(O)=C(\C#N)c2nc3ccccc3[nH]2)cc1 | 5µM* | 1%
Cc1ccccc1Nc1sc(C(=O)c2ccc(F)cc2)c(N)c1C(=O)NCCc1ccccc1 | u | -4%
Cc1ccc(S(=O)(=O)Nc2ccc(-c3nc4cc(NS(=O)(=O)c5ccc(C)cc5)ccc4o3)cc2)cc1 | 7.9µM* | 2%
COc1ccc(-c2nsc(NC(=O)c3cccc(OC)c3)n2)cc1 | 0% | -7%
CC(C)CN(C#N)c1nc(N2CCOCC2)nc(N2CCOCC2)n1 | 19% | 3%
CCn1c(C(=O)NCc2ccccc2)cc2sc(Cl)cc21 | -4% | 2%
CCC1CCc2c(sc(NC(=O)C3c4ccccc4Oc4ccccc43)c2C(N)=O)C1 (stereo unspecified) | 25µM* | -1%
O=C(CSc1ncc(S(=O)(=O)c2ccc(Cl)cc2)c(=O)[nH]1)Nc1ccc2c(c1)OCCO2 | 23% | -12%
Cc1cccc2cc(C#N)c(SCC(=O)NCC3CCCO3)nc12 (stereo unspecified) | -16% | 2%
CN1CCN(CCCN)CC1 | -1% | 2%
CC(=O)c1cccc(NC(=O)C(OC(=O)c2cccc(S(=O)(=O)N(C)c3ccccc3)c2)c2ccccc2)c1 (stereo unspecified) | 25µM* | -1%
C=CCCCCCCC=C | -2% | 7%
Cc1nc2ccn(Cc3ccco3)c(=O)c2cc1C(=O)Nc1ccc(F)cc1 | 1% | -5%
O=C(c1cc(C(=O)NCc2ccccc2)c(=O)n(Cc2ccccc2)c1)c1cc(Br)ccc1O | 4µM* | 9%
COc1ccc(-c2csc(NC(=O)c3cc(-c4cccs4)nc4ccccc34)n2)c(OC)c1 | 5µM* | 2%
O=C(Nc1nc2ccc(Cl)cc2s1)c1ccco1 | u | -3%
COc1ccc(OC)c(NC(=S)N(CCc2c(C)[nH]c3ccccc23)Cc2cccs2)c1 | u | 1%
O=[N+]([O-])c1cc([N+](=O)[O-])c2ccccc2c1 | -4% | -5%
CCC(Cc1ccccc1)NC(=O)c1csc2c1CCCCC2 (stereo unspecified) | 23% | 0%
